Data taken from PubChem BioAssay AID1159580 (chemical genetic matrix, 2015).
Among all 5,500 compounds or so, about 2,000 (36%) were called active. Another 18% or so got no clear call; they are omitted. Rule as the data show it: active = normalized growth mostly below about 0.91 (no sharp cut-off); inconclusive = no clear call, values can overlap the other calls; inactive = mostly above about 0.92. The list shows a part of the results.

Assay: chemical genetic growth profiling, strain panel (AID 1159580);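 also: tested at 20 µM; growth read once vehicle control cultures reached saturation at 30 °C; 1 = growth at the plate median or of vehicle wells; lower values mean less growth of the strain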
Details: S. cerevisiae deletion strains, growth OD
[1] = locus YDL101C, strain DUN1, active compounds read low
[2] = locus YHR030C, strain SLT2, active compounds read low

Measured: normalized growth

CCOC(=O)c1ccc2nc(N=CNO)sc2c1
inactive: locus YAR019C, strain CDC15, active compounds read low 0.948 | locus YBL105C, strain PKC1, active compounds read low 0.94 | locus YBR135W, strain CKS1, active compounds read low 0.947 | locus YBR136W, strain MEC1, active compounds read low 0.951 | locus YBR160W, strain CDC28, active compounds read low 0.954 | locus YDL017W, strain CDC7, active compounds read low 0.953 | locus YDL028C, strain MPS1, active compounds read low 0.956 | [1] 0.973 | locus YDL108W, strain KIN28, active compounds read low 0.946 | locus YDL132W, strain cdc53, active compounds read low 0.946 | locus YDL214C, strain PRR2, active compounds read low 0.905 | locus YDR052C, strain DBF4, active compounds read low 0.961 | locus YDR054C, strain cdc34, active compounds read low 0.938 | locus YDR226W, strain ADK1, active compounds read low 0.958 | locus YDR477W, strain SNF1, active compounds read low 0.913 | locus YER123W, strain YCK3, active compounds read low 0.864 | locus YER133W, strain GLC7, active compounds read low 0.888 | locus YFL009W, strain cdc4, active compounds read low 0.938 | locus YFL029C, strain CAK1, active compounds read low 0.951 | locus YFR003C, strain YPI1, active compounds read low 0.951 | locus YFR019W, strain FAB1, active compounds read low 0.909 | locus YFR028C, strain CDC14, active compounds read low 0.967 | locus YGR040W, strain KSS1, active compounds read low 0.919 | locus YGR052W, strain FMP48, active compounds read low 0.983 | locus YGR092W, strain DBF2, active compounds read low 0.771 | [2] 0.961 | locus YHR079C, strain IRE1, active compounds read low 0.964 | locus YHR082C, strain KSP1, active compounds read low 0.986 | locus YHR205W, strain SCH9, active compounds read low 0.886 | locus YIL147C, strain SLN1, active compounds read low 0.945 | locus YJL095W, strain BCK1, active compounds read low 0.977 | locus YJL128C, strain PBS2, active compounds read low 0.94 | locus YJL157C, strain FAR1, active compounds read low 0.881 | locus YJR016C, strain ILV3, active compounds read low 0.948 | locus YJR066W, strain TOR1 (second series), active compounds read low 0.717 | locus YJR066W, strain TOR1, active compounds read low 0.995 | locus YKL048C, strain ELM1, active compounds read low 0.955 | locus YKL067W, strain YNK1, active compounds read low 0.915 | locus YKL101W, strain HSL1, active compounds read low 0.907 | locus YKL193C, strain SDS22, active compounds read low 0.955 | locus YKL203C, strain TOR2, active compounds read low 0.958 | locus YLR113W, strain HOG1, active compounds read low 0.988 | locus YLR133W, strain CKI1, active compounds read low 0.922 | locus YLR403W, strain SFP1, active compounds read low 0.879 | locus YML070W, strain DAK1, active compounds read low 0.892 | locus YMR001C, strain CDC5, active compounds read low 0.951 | locus YMR205C, strain PFK2 (second series), active compounds read low 0.931 | locus YMR277W, strain FCP1, active compounds read low 0.963 | locus YNL006W, strain LST8, active compounds read low 0.945 | locus YNL020C, strain ARK1, active compounds read low 0.911 | locus YNL161W, strain CBK1, active compounds read low 0.951 | locus YNL183C, strain NPR1, active compounds read low 1 | locus YNL207W, strain RIO2, active compounds read low 0.949 | locus YNL222W, strain SSU72, active compounds read low 0.952 | locus YNL307C, strain MCK1 (second series), active compounds read low 0.926 | locus YOL078W, strain AVO1, active compounds read low 0.958 | locus YOL136C, strain PFK27, active compounds read low 0.892 | locus YOR061W, strain CKA2, active compounds read low 0.894 | locus YOR119C, strain RIO1, active compounds read low 0.908 | locus YOR231W, strain MKK1, active compounds read low 0.938 | locus YOR329C, strain SCD5, active compounds read low 0.947 | locus YPL031C, strain PHO85, active compounds read low 0.867 | locus YPL153C, strain RAD53, active compounds read low 0.88 | locus YPL204W, strain HRR25, active compounds read low 0.889 | locus YPL209C, strain IPL1, active compounds read low 0.947 | locus YPL256C, strain CLN2, active compounds read low 1.02 | locus YPR025C, strain CCL1, active compounds read low 0.95 | locus YPR106W, strain ISR1, active compounds read low 0.968 | locus YPR111W, strain DBF20, active compounds read low 0.963 | strain NNK1, active compounds read low 0.96 | strain TSCII, active compounds read low 0.952

Cc1oc(C(C)(C)C)cc1C(=O)Nc1ccc([N+](=O)[O-])cc1
inactive: locus YBR229C, strain ROT2, active compounds read low 0.976 | locus YCL061C, strain MRC1, active compounds read low 0.984 | [1] 1.03 | locus YEL061C, strain CIN8, active compounds read low 0.911 | locus YGR078C, strain PAC10, active compounds read low 0.98 | locus YHR087W, strain rtc3, active compounds read low 0.958 | locus YJR043C, strain POL32, active compounds read low 0.966 | locus YJR075W, strain HOC1, active compounds read low 0.974 | locus YLR058C, strain SHM2 (second series), active compounds read low 0.992 | locus YLR085C, strain ARP6, active compounds read low 0.813 | locus YML094W, strain GIM5, active compounds read low 0.873 | locus YMR219W, strain ESC1, active compounds read low 0.997 | locus YMR263W, strain SAP30, active compounds read low 0.943 | locus YMR307W, strain GAS1, active compounds read low 0.752 | locus YNL153C, strain GIM3, active compounds read low 0.998 | locus YNL322C, strain KRE1, active compounds read low 0.996 | locus YOL006C, strain TOP1, active compounds read low 0.88 | locus YPL241C, strain CIN2, active compounds read low 0.997
active: locus YAL013W, strain DEP1, active compounds read low 0.903 | locus YDR150W, strain NUM1, active compounds read low 0.786 | [2] 0.584 | locus YLR039C, strain RIC1, active compounds read low 0.678 | locus YLR262C, strain YPT6, active compounds read low 0.786 | locus YNL298W, strain CLA4 (second series), active compounds read low 0.788 | locus YNR030W, strain Alg12, active compounds read low 0.816 | locus YPL055C, strain LGE1, active compounds read low 0.688 | locus YPR135W, strain CTF4, active compounds read low 0.484
